Screens from PubChem.
Sampled rows, rich in hits. Any-hit rate of the full collection: about 1.2%.
LAP4-GFP MLPCN: alters LAP4-GFP fluorescence in TOR pathway yeast screen; S. cerevisiae LAP4-GFP multiplex, flow cytometry GFP, 3 h; median GFP as percent of DMSO wells; actives 0.34% (n = 320,000); GFP response vs DMSO, % at 10 µM; AID 2023;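 active = GFP response vs DMSO above a set limit, about the screen mean plus 3 SD, cut at about 150% in these data; inconclusive = under 70 cell events counted for the yeast strain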
MEP2 TOR yeast: yeast TOR pathway MEP2-GFP modulation; S. cerevisiae MEP2-GFP strain, flow cytometry GFP, 3 h; 100% = DMSO control level; GFP response vs DMSO, % at 10 µM; actives 0.51% (n = 330,000); AID 2016;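 active = GFP response versus DMSO above a set limit, roughly screen mean plus 3 SD, cut at about 180% in these data; inconclusive = fewer than 70 cells counted for a yeast strain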;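 also: median GFP fluorescence of the barcode-gated MEP2-GFP cells per well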
RPL19A TOR yeast: alters RPL19A-GFP fluorescence in TOR pathway yeast screen. percent response vs DMSO, % at 10 µM. S. cerevisiae RPL19A-GFP strain, flow cytometry, 3 h; stronger effect = lower value. AID 2025. actives 0.3% (n = 330,000);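 active = percent response vs DMSO below 50%; inconclusive = fewer than 70 events counted for the yeast strain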;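 also: median channel GFP fluorescence of the barcoded RPL19A-GFP strain; ratio of sample median GFP to plate DMSO average so 100% = DMSO; lower means less RPL19A-GFP as with rapamycin TOR inhibition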
Pemphigus Ab inh: inhibitors of pemphigus antibody binding to human desmoglein-3 | actives 0.48% (n = 310,000) | DSG3-coupled beads, scFv-anti-DSG3-GFP binding, flow cytometry; stronger effect = lower value | P32926 | binding (percent of control), % at 10 µM | AID 588358;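 active = binding more than 3 SD below its plate's average and above zero; inconclusive = below that plate limit but binding exactly zero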;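 also: hits lower antibody fragment binding to DSG3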
Target sequence (P32926 whole entry, looked up, the tested form may be a part): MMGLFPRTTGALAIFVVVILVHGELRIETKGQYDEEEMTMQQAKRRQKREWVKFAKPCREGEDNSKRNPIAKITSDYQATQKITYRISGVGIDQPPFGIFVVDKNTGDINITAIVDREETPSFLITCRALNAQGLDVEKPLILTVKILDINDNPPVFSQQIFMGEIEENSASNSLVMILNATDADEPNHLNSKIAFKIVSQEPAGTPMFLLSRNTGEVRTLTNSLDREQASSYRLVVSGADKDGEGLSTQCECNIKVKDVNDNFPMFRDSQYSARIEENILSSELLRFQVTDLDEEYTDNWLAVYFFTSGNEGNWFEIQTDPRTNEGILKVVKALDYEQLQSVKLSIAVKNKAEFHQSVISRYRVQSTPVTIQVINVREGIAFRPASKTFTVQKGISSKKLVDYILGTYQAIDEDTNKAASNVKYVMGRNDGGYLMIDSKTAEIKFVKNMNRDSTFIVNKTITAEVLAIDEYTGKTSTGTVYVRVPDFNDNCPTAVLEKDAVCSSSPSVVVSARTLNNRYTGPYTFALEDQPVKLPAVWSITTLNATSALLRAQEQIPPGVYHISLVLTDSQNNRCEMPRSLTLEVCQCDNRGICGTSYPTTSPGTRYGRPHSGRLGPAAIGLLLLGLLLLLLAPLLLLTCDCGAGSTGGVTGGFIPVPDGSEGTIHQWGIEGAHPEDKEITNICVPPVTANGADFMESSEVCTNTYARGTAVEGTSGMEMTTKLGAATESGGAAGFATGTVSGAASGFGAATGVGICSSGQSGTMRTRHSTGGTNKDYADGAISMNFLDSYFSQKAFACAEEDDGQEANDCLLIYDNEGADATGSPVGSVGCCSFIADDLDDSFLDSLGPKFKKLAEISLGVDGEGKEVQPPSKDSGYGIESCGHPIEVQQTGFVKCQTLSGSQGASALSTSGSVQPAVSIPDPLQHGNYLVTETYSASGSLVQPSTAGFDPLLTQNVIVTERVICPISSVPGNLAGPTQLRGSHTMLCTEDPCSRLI
AGP1 TOR yeast: alters AGP1-GFP fluorescence in TOR pathway yeast screen. S. cerevisiae AGP1-GFP multiplex flow cytometry, 3 h; GFP as percent of DMSO wells. GFP response vs DMSO, % at 10 µM. actives 0.02% (n = 320,000);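 active = GFP response relative to DMSO above a set limit, near screen average plus 3 SD, cut at about 150% in these data; inconclusive = fewer than 70 cells counted for the yeast strain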;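 also: median GFP channel fluorescence of the gated AGP1 strain per well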
CIT2 TOR yeast: yeast TOR pathway CIT2-GFP modulation; S. cerevisiae CIT2-GFP strain, flow cytometry, 3 h; 100 means same as DMSO wells; GFP response vs DMSO, % at 10 µM; actives 0.065% (n = 320,000); AID 2029;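 active = GFP response relative to DMSO above a set limit, near the screen mean plus 3 SD, cut at about 150% in these data; inconclusive = Fewer than 70 cells measured for a yeast strain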;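 also: ratio of well median GFP fluorescence to mean of DMSO wells on the plate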
LAP4 cherry2: reconfirmed LAP4-GFP TOR pathway modulator in yeast. actives 20% (n = 590). shares compounds with LAP4-GFP MLPCN. GFP response vs DMSO, % at 10 µM. S. cerevisiae LAP4-GFP strain, flow cytometry GFP, 3 h;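 active = GFP signal as percent of the solvent control above about 150%, meaning raised reporter expression, limit read from the data; inconclusive = fewer than 70 cells counted in the well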;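 also: ratio of well median GFP fluorescence to plate DMSO mean so 100% = DMSO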
MEP2 cherry2: yeast MEP2-GFP modulation, second cherry pick; shares compounds with LAP4-GFP MLPCN; S. cerevisiae MEP2-GFP strain, flow cytometry GFP, 3 h; GFP response vs DMSO, % at 10 µM; actives 10% (n = 590); AID 2622;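 active = GFP signal above 150% of the solvent control wells, that is a rise of more than half; inconclusive = fewer than 70 yeast cells counted in the well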;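 also: median channel GFP fluorescence of all gated yeast cells per well; ratio of median GFP to plate DMSO average so 100% = DMSO level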
RPL19A-GFP pick2: yeast RPL19A-GFP TOR reporter modulation, second cherry pick. shares compounds with LAP4-GFP MLPCN. S. cerevisiae RPL19A-GFP strain, flow cytometry GFP, 3 h; stronger effect = lower value; 100% means same as DMSO wells. GFP response vs DMSO, % at 10 µM. actives 3% (n = 590). AID 2623;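 active = under 65% GFP response relative to DMSO; inconclusive = yeast strain with under 70 measured events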;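 also: median GFP channel fluorescence per well over the all cells gate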
CIT2-GFP pick2: reconfirmed modulator of CIT2-GFP TOR reporter in yeast | AID 2624 | S. cerevisiae CIT2-GFP strain, flow cytometry GFP, 3 h; DMSO control wells read 100% | GFP response vs DMSO, % at 10 µM | actives 8% (n = 590) | shares compounds with LAP4-GFP MLPCN;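 active = GFP response vs DMSO above about 150%, limit read from the data; inconclusive = fewer than 70 events counted for a yeast strain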;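 also: median green fluorescence per well over all gated yeast cells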
AGP1-GFP pick2: reconfirmed modulator of AGP1-GFP TOR reporter in yeast; shares compounds with LAP4-GFP MLPCN; S. cerevisiae AGP1-GFP strain, flow cytometry GFP, 3 h; percent response vs DMSO, % at 10 µM; 590 tested, under 10 active; AID 2643;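 active = over 150 percent of DMSO response; inconclusive = yeast strain measured with under 70 events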;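 also: median GFP channel fluorescence over all cells without mother daughter split; sample median GFP divided by mean DMSO control so 100% equals DMSO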
s288c autofluor: yeast s288c autofluorescence artifact, counter-screen; S. cerevisiae s288c, 520 nm autofluorescence, flow cytometry, 3 h; stronger effect = higher value; zero means same as solvent-only cells; 610 tested, under 10 active; shares compounds with LAP4-GFP MLPCN; AID 2757; fluorescence change (kMESF span) at 33 µM;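 active = fluorescence span over the dose series, or activity score, above about 33, limit read from the data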
s288c autofl DR: TOR screen hit shows autofluorescence in yeast s288c. shares compounds with LAP4-GFP MLPCN. S. cerevisiae s288c parental, compound autofluorescence, flow cytometry, 3 h. fluorescence change (span) at 33 µM. 110 tested, under 10 active. AID 488829;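 active = fluorescence change span, or the activity score built from it, above 25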
TORC1 bypass gr: wildtype yeast growth loss with TORC1 bypass cells unaffected; shares compounds with LAP4-GFP MLPCN; 120 tested, under 10 active; growth rating (0-3) at 30 µM; S. cerevisiae BY4741 spot growth rating, 48-72 h; stronger effect = lower value;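 active = growth rating at most 1 for wild type yeast while the TORC1 bypass strain still grows fully, rated 3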
Starred values were filed as active, the others as inactive; ? = inconclusive; . = no result shown.

SMILES	LAP4-GFP MLPCN	MEP2 TOR yeast	RPL19A TOR yeast	Pemphigus Ab inh	AGP1 TOR yeast	CIT2 TOR yeast	LAP4 cherry2	MEP2 cherry2	RPL19A-GFP pick2	CIT2-GFP pick2	AGP1-GFP pick2	s288c autofluor	others
COc1ccccc1C(=O)NNC(=S)NC(=O)c1ccco1	268*	123	88	98	102	89	335*	180*	110	138	117	3.8
CC(=O)SC(C[N+](=O)[O-])c1cn(C(C)=O)c2ccccc12 (configuration not stated)	229*	98	93	92	101	83	.	.	.	.	.	0.41	s288c autofl DR=0.83;TORC1 bypass gr=3
C#CCOCCOCCOCCNc1nc(N2CCN(C(=O)CCCCCCCCCCNC(=O)[C@H](CCCCN)n3cc(C[C@@H](C)CC)nn3)CC2)nc(N2CCN(C(=O)CCCCCCCCCCNC(=O)[C@@H]([C@H](C)O)n3cc(C)nn3)CC2)n1	149	101	74	128	98	94	.	.	.	.	.	.
CNC(CC(=O)c1ccc([N+](=O)[O-])cc1)C(Cl)(Cl)Cl (configuration not stated)	195*	82	80	98	86	81	180*	188*	89	144	82	2
Cc1ccccc1C(=O)N1CCC(C(=O)Nc2nc3ccc(F)cc3s2)CC1	107	104	101	90	111	105	.	.	.	.	.	.
O=c1c2sc(-c3ccccc3)cc2nc2n1CCC2	121	101	59	100	60	72	101	101	59*	90	66	0.91
O=C(CCc1nc(-c2ccccc2F)no1)Nc1cccnc1	105	94	93	112	107	94	.	.	.	.	.	.
CCC(Sc1nc2ccncc2[nH]1)C(=O)Nc1ccc(C)c(Cl)c1 (configuration not stated)	98	107	102	102	98	100	.	.	.	.	.	.
Cc1oc2c(c1C(=O)O)C(=O)c1ccccc1C2=O	156*	88	111	104	97	74	133	133	110	117	119	.
CC(=O)Nc1sc2c(c1C#N)CCN(Cc1ccccc1)C2	103	94	95	97	100	110	.	.	.	.	.	.
CC(C)CCNC(=O)c1ccc2c(SCC(=O)O)c3c(nc2c1)CCC3	101	99	98	90	106	108	.	.	.	.	.	.
CC(C)Oc1ccc(C(=O)/C=C2/C(=O)Nc3ccccc32)cc1	161*	90	89	95	102	87	.	.	.	.	.	0.61
CCOP(=O)(OCC)C(Nc1cccc([N+](=O)[O-])c1)c1ccc(OC)cc1 (configuration not stated)	99	138	58	112	40	94	100	102	101	109	102	.
NNc1nc2c(-c3ccc(F)cc3)nnn2c2ccccc12	121	99	71	85	64	74	.	.	.	.	.	.
O=C(O)c1ccc2c(c1)C(=O)/C(=C/c1ccccc1)C2=O	83	92	94	101	86	86	88	94	99	107	98	0
CCCc1nnc(NC(=O)c2c(O)c3cccc4c3n(c2=O)CCC4)s1	98	81	51	.	64	80	107	133	50*	128	47	3.8
C/C(=N\NC(=O)c1ccc(C(C)(C)C)cc1)c1ccccn1	.	.	.	.	.	.	.	.	.	.	.	.	s288c autofl DR=0.52;TORC1 bypass gr=3
O=c1[nH]c(-c2ccc(Cl)cc2)cs1	120	94	63	96	81	84	104	112	99	102	105	0.1
CCn1c(CSc2nnc(-c3ccncc3)n2CCOC)nc2cc(C(=O)O)ccc21	102	99	101	102	102	102	.	.	.	.	.	.
Oc1ccc(CNc2ccccc2)c2cccnc12	78	105	95	95	99	102	103	124	105	121	103	0.4
N/C(=N\OC(=O)c1cccc(Br)c1)c1ccccc1	178*	103	93	108	63	120	.	.	.	.	.	0.1
Cc1cc(-c2cc(C(=O)Nc3ccccc3)on2)nc(NCC2CC2)n1	108	92	98	102	87	96	102	121	103	104	105	.
CC(C)CN1CCN(Cc2cnc(-c3ccc(Cl)cc3)nc2)CC1CCO (configuration not stated)	96	152	62	90	81	87	103	111	100	98	102	.
O=C(NCc1ccco1)C(=O)NCC1OCCN1C(=O)c1ccc(Cl)cc1 (configuration not stated)	97	165	57	100	95	98	102	105	100	101	99	.
O=C(Cn1cccc1C(=O)c1ccccc1)NCCC1=CCCCC1	90	158	51	102	23	98	99	100	98	110	106	.
N#CCCCC1(CCCC#N)OCCO1	.	.	.	94	.	.	.	.	.	.	.	.
Cc1ccsc1/C=N/Nc1ncc(Cl)cc1Cl	300*	110	.	109	77	79	.	.	.	.	.	1
Nc1cccc(-c2nc3ccc(N)cc3s2)c1	111	108	98	109	72	92	.	.	.	.	.	.
O=[N+]([O-])c1cc(Cl)cc(/C=N\Nc2ccccn2)c1O	147	122	52	101	46	74	179*	192*	82	165*	84	2.7
CCN1C(=O)[C@H]2[C@@H](c3ccc(C)cc3)N[C@]3(CCCN(Cc4ccc(F)cc4)C3=O)[C@H]2C1=O	.	.	.	111	.	.	.	.	.	.	.	.
